Measured values reported in the supplement of paper PMC11732987, “Enantioselective OTUD7B fragment discovery through chemoproteomics screening and high-throughput optimisation” (Communications Chemistry, 2025).
Values without a mark were called inactive.

Target: T1, VCPIP1 (UniProt Q96JH7)
T1 sequence (whole entry): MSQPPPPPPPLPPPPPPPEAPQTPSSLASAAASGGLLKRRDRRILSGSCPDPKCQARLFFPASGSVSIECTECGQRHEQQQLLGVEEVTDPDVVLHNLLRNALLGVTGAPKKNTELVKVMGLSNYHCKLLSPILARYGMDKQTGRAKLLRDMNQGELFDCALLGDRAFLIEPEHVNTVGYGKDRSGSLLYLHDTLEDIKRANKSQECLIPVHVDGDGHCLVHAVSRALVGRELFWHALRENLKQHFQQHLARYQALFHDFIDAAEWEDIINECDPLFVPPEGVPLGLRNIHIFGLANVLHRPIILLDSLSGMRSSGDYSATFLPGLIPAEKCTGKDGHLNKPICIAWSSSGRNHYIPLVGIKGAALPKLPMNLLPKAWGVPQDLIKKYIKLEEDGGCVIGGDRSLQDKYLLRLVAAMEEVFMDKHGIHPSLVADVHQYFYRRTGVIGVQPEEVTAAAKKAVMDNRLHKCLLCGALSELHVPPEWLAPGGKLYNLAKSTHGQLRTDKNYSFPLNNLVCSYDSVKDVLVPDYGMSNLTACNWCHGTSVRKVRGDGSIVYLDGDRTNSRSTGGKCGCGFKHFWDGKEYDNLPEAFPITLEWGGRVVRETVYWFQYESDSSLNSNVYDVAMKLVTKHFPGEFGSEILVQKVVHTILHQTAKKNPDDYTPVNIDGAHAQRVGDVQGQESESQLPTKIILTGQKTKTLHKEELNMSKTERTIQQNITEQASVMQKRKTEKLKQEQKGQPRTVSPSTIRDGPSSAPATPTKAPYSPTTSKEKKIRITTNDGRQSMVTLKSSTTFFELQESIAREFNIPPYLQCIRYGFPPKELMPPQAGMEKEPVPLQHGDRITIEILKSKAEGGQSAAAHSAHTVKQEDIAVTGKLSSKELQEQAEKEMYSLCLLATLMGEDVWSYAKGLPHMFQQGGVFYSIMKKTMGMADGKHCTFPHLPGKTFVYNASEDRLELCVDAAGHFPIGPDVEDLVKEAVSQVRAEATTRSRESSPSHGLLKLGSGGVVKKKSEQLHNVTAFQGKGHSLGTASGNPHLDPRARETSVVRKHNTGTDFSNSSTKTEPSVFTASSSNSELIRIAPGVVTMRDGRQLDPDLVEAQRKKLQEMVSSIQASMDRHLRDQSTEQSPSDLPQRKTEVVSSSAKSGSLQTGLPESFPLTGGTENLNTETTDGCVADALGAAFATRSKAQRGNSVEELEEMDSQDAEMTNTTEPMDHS
Test: log2 ratio of Biotin-Ahx-Ub-VS probe labelling (fragment/DMSO); higher = less target engagement (more negative = stronger competition), active = hit call of the paper (q ≤ 0.05, log2 ratio ≤ -1)
Conditions: compound concentration: 200 uM; treatment time: 3 h
Method: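 Competitive ABPP in HEK293T cell lysate. Lysates were treated with each chloroacetamide fragment at 200 µM for 3 h, then with Biotin-Ahx-Ub-VS (0.5 µM, 1 h), NeutrAvidin-enriched and analysed by diaPASEF LC-MS/MS. Protein LFQ was median-normalised; average log2 ratio is fragment/DMSO from an unpaired t-test (n=3 treated, n=44 DMSO). Hits: q ≤ 0.05, log2 ratio ≤ -1, unique peptides ≥ 2.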

SMILES	log2 ratio of Biotin-Ahx-Ub-VS probe labelling
Cc1cc(Cl)ccc1NC(=O)CCl	-0.193
Cc1nnc(C(NC(=O)CCl)c2ccccc2)n1C (stereo not given)	0.452
CC(NC(=O)CCl)c1cccc2ccccc12 (stereo not given)	-1.05 (active)
Cl.O=C(CCl)NCc1cc2c(nc1O)CCCC2	-1.56 (active)
CN(C)C(=O)c1ccc(NC(=O)CCl)cc1	-0.601
CCC(NC(=O)CCl)c1ccc(Cl)cc1 (stereo not given)	-0.836
COCC[C@@H](NC(=O)CCl)c1ccccc1	-0.654
CCc1c[nH]c(CNC(=O)CCl)n1.Cl	-0.554
Cc1ccn2cc(CNC(=O)CCl)nc2c1.Cl	-0.598
CC(NC(=O)CCl)c1cnn(C2CC2)c1 (stereo not given)	-1.15 (active)
O=C(CCl)NC(Cn1ccccc1=O)c1ccccc1 (stereo not given)	-0.334
O=C(CCl)NCCC1=CCCCC1	-0.647
Cl.O=C(CCl)N1CCCC(c2ncc[nH]2)C1 (stereo not given)	-0.387
CNC(=O)C1(NC(=O)CCl)CCCCC1	-0.262
Cn1cc(CN(Cc2ccc(Cl)cc2)C(=O)CCl)cn1	-0.623
CCN(C(=O)CCl)C1CCCCC1	-0.114
Cc1c(NC(=O)CCl)c(=O)n(-c2ccccc2)n1C	-0.255
C[C@H]1CN(C(=O)CCl)CCN1C(=O)c1cnn(C)c1.Cl	-0.157
CS(=O)(=O)N1CCCN(C(=O)CCl)CC1	-0.326
COc1ccc(CN(C)C(=O)CCl)cc1	-1.54 (active)

SMILES	log2 ratio of Biotin-Ahx-Ub-VS probe labelling
Cl.O=C(CN1CCN(C(=O)CCl)CC1)Nc1ccc(F)cc1	-0.257
O=C(CCl)Nc1cccc(C(=O)N2CCSCC2)c1	-2.83
O=C(CCl)N1CCC(c2noc3cc(F)ccc23)CC1	-2.98 (active)
O=C(CCl)N1CCCCCC1c1ncon1 (stereo not given)	-0.233
Cc1n[nH]c2c1CN(C(=O)CCl)CC2	-1.02 (active)
CC(NC(=O)CCl)c1csc(-c2ccccc2)n1.Cl (stereo not given)	-2.16 (active)
Cc1ccccc1C1(CNC(=O)CCl)CCOCC1	-0.843
CCC1c2ccsc2CCN1C(=O)CCl (stereo not given)	-0.892
O=C(CCl)Nc1ccc(F)cc1Cl	-1.05 (active)
O=C(CCl)N1CCN(C(=O)Nc2ccccc2)CC1	-0.418
O=C(CCl)N1CCc2nc[nH]c2C1c1ccc(Cl)cc1 (stereo not given)	-1.07 (active)
C#Cc1cccc(NC(=O)CCl)c1	-2.17 (active)
NS(=O)(=O)c1ccc(Cl)c(NC(=O)CCl)c1	-2.53 (active)
CCN(Cc1ccc(C#N)cc1F)C(=O)CCl	-0.594
O=C(CCl)N1CCOC(c2cccc(F)c2)C1 (stereo not given)	-1.67 (active)
CC(NC(=O)CCl)c1cc2n(n1)CCCC2.Cl (stereo not given)	-0.662
O=C(CCl)N1CCOCCC1c1ccccc1 (stereo not given)	-0.265
C/C(=C\CNC(=O)CCl)c1cnn(C)c1.Cl	-1.53 (active)
O=C(CCl)NCc1ccc2c(c1)OCO2	-2 (active)
Cc1ccc(CC(CO)CNC(=O)CCl)cc1 (stereo not given)	-2.23 (active)
